# The campaign covered roughly 2,100 compounds. About 590 (28%) were called active. Another 42% or so got no clear call; they are omitted. The list shows a part of the results. A number with no mark means an inactive call. Calls come from the whole dose curve; as a rule, active = well fitted inhibition curve with a large enough effect; inconclusive = small, poorly fitted or top-dose-only effect; inactive = flat fitted curve, though single readings scatter.
# Target: DNA dC->dU-editing enzyme APOBEC-3F (Homo sapiens) (UniProt Q8IUX4)
# Sequence (Q8IUX4 whole entry, looked up): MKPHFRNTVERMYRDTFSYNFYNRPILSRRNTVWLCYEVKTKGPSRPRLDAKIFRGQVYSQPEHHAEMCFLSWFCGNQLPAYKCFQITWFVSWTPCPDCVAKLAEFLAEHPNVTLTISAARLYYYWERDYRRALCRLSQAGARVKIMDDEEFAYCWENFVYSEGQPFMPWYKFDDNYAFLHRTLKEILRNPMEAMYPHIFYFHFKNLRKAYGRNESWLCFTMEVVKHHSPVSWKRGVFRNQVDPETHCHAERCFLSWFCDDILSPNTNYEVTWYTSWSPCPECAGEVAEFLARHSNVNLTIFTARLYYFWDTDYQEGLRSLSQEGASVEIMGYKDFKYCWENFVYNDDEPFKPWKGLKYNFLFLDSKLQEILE
# Experiment: qHTS for inhibitors of Vif-A3F interactions: Cherry picks; note: nearly all actives have a fitted effect of over 70% in size;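 for max response: % of control where 0% means no effect; active compounds raise eYFP fluorescence by blocking Vif-driven A3F loss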
# Conditions: HeLa A3F-eYFP + Vif (tagged APOBEC3F with the HIV-1 protein that degrades it), eYFP fluorescence, 24 h
# Outline: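 Read-out: yellow fluorescence (ex 488 nm, em 500-530 nm) by laser-scanning cytometer after 24 h compound exposure, several concentrations, at 37 deg C. Cells: HeLa line stably co-expressing Vif and C-terminally eYFP-tagged A3F; MG132 served as positive control.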
# Potency is the fitted concentration of half-maximal effect.
SMILES,Potency,max response
O=C(Cc1cc2ccccc2o1)NCc1ccc(F)cc1,,-14%
O=C(COc1ccccc1-c1ccccc1)NN=C1CCCC1,,-15.6%
CCOc1ccc(Cn2c3ccc(OC)cc3c3nc4ccccc4nc32)cc1,8.2 µM (active),
COc1ccccc1OCC(=O)N/N=C/C=C/c1ccc([N+](=O)[O-])o1,10.3 µM (active),
N#C/C(=C\c1ccc(-c2ccc(C(=O)O)cc2)o1)c1nc2ccccc2[nH]1,,0.542%
CN1C(=O)/C(=C\c2ccc(N(C)C)cc2)OC1=S,7.9 µM (active),
CCOc1c(Cl)cc(/C=N/NC(N)=S)cc1OC,,-28.8%
O=C1S/C(=C/c2ccc(N3CCOCC3)o2)C(=O)N1Cc1ccc(F)cc1,2.8 µM (active),
C/C(=N\NC(=S)NCc1ccccc1)c1cccs1,,-3.71%
O=C(Oc1ccc(Cl)c2cccnc12)c1ccco1,,-0.0527%
Cn1cc(/C=C/c2ccc3ccccc3n2)c2ccccc21,20.6 µM (active),
Cc1nonc1NC(=O)CSc1nc2c(C)cccc2cc1C#N,18.4 µM (active),
Oc1sc(C=Nc2ccccc2)c2ccccc12,20.6 µM (active),
Cc1cc(-c2ccccc2)nc(N/N=C/c2ccccc2F)n1,,-4.11%
CC(CC(=O)Nc1ccc2c(c1)c(=O)n(C)n2-c1ccccc1)c1ccccc1 (stereo unspecified),4.98 µM (active),
CCSc1nnc(-c2sc3nnc(-c4ccccc4)c(-c4ccccc4)c3c2N)o1,16.4 µM (active),
C[C@@H]1O[C@@H](O[C@@H]2C(=O)c3c(O)cc(O)cc3O[C@H]2c2ccc(O)c(O)c2)[C@H](O)[C@H](O)[C@H]1O,,2.1%
CCCn1nnc(NC(=S)NC(=O)c2ccccc2OC)n1,,0.308%
S=C(NC1CCCCC1)N(CCc1ccccc1)CCc1ccccc1,,-2.16%
CCc1cccc2cc3c(N)c(C(=O)Nc4ccc(S(=O)(=O)N5CCCC5)cc4)sc3nc12,2.8 µM (active),
CCCCn1c(N)c(N(CC(C)C)C(=O)Cc2ccc(S(=O)(=O)N3CCOCC3)s2)c(=O)[nH]c1=O,23.1 µM (active),
CCc1ccc2c(c1)NC(=O)C2(C)Cc1ccccc1Cl (stereo unspecified),,-19.4%
N=c1n(CC(=O)c2ccc([N+](=O)[O-])cc2)c2ccccc2n1Cc1ccccc1,14.6 µM (active),
C=C(/C=C/c1ccc(N(C)C)cc1)c1nc2ccccc2s1,14.6 µM (active),
Cc1ccc(C(=O)O)cc1Nc1nc2ccccc2n2nnnc12,,-4.15%
COCCCNc1nc2ccccc2nc1NS(=O)(=O)c1ccccc1,,-2.62%
